DT40 TDP1 no CPT: qHTS for Inhibitors of human tyrosyl-DNA phosphodiesterase 1 (TDP1): qHTS in cells in absence of CPT. DT40 Tdp1-/- hTDP1 cells, no CPT, ATP luminescence, 48 h. Potency, µM (doses to about 46.2 µM), for the others: top-dose activity change, negative = growth inhibition, most hits filed as inhibitors. 420,000 tested, 15% active. AID 686978, 2013; also: potency is read from the fitted curve at half-maximal effect; nearly all actives have a fitted effect of over 55% in size
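Growth kinetics read by CellTiter-Glo luminescence after ≥48 hr at 37 °C. Cells: DT40 Tdp1-/- stably carrying human TDP1, 400 per well, compound exposure in the absence of CPT (DMSO vehicle).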
IL-1B inflam inh: inhibitors of inflammasome signaling (IL-1 beta secretion); THP-1 LPS/ATP IL-1B secretion, AlphaLISA, 16 h; hits give low values; activity change, % at 57.5 µM; 360,000 tested, 4.7% active; AID 743279; in the data active = activity change below about -50%; inconclusive = mostly about -30% to -49%
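THP-1 cells pretreated 1 hr with compounds (up to 57.5 uM final), then stimulated with LPS (250 ng/mL final) plus ATP (1.25 mM final); secreted IL-1B measured by AlphaLISA after 16 hr, decreased signal indicating inhibition.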
TDP1 cell CPT: growth inhibition of DT40 Tdp1-/-;hTDP1 cells with camptothecin (screen for TDP1 inhibitors); chicken DT40 Tdp1-/-;hTDP1 cells + 20 nM CPT, ATP luminescence, 48 h; 420,000 tested, 12% active; Potency, µM (top dose mostly 46.2 µM), for the others: at the top dose activity change, negative = growth inhibition, most hits filed as inhibitors; AID 686979; also: potency is read from the fitted curve at half-maximal effect; nearly all actives have a fitted effect of over 55% in size
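Cell growth measured by CellTiter-Glo luminescence after a minimum 48 h, 37 C compound exposure with 20 nM CPT in Tdp1-knockout DT40 cells stably expressing hTDP1, seeded 400/well; qHTS titration format.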
HT1080 IDH1KD tx: kills HT-1080 cells with IDH1 knockdown; HT-1080 IDH1 knockdown viability, ATP luminescence, 48 h; Potency, µM (doses to about 46.1 µM), without a hit: at the top dose activity, negative = toxicity, actives largely listed as cytotoxic; 360,000 tested, 2% active;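 also: potency is read from the fitted curve at half-maximal effect; 0% = DMSO wells and -100% = cell-free medium wells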
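CellTiter-Glo luminescence after 48 h compound exposure at 37 degrees C of IDH1-knockdown HT-1080 cells in 5% FBS RPMI. %Activity scaled between DMSO wells and cell-free media wells, with curves fitted and assigned curve classes.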
HT1080NT lethal: kills 2HG-producing HT-1080-NT fibrosarcoma cells; HT-1080-NT fibrosarcoma viability, CellTiter-Glo ATP luminescence, 48 h; Potency, µM (titrated, usually from 46.1 µM), for inactives: at the top dose activity, negative = less viability, hits mostly cytotoxic; 360,000 tested, 1.6% active;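 also: NT is the 2HG producing partner of a matched IDH1 knockdown line; potency is read from the fitted curve at half-maximal effect; 0% = DMSO-treated cells and -100% = media-only wells without cells; nearly all actives have a fitted effect of over 55% in size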
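Fibrosarcoma NT cells, 750 per well in 5% FBS RPMI, were exposed to compound for 48 hours. Viability: CellTiter-Glo luminescence.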
* hit, by the source's call; [ ] = another dose, or the depositor's remark. An excerpt weighted towards active compounds, which were near 19% of everything screened. Unless noted, calls follow the shape of the dose curve; as a rule, active = well fitted curve in the direction sought with a large enough effect; inconclusive = small, poorly fitted or top-dose-only effect, or another doubt; inactive = no such curve, though single readings can be large; an effect the other way counts as inactive or inconclusive. Unless noted, % is scaled to controls: 0 for no effect and ±100 for the full control effect.

What do the screens show for `CCOC(=O)[C@@H]1[C@H]2COc3ccccc3[C@H]2N2C(=O)N(c3ccc(Cl)cc3)C(=O)[C@]12C`?
DT40 TDP1 no CPT: 21µM*; IL-1B inflam inh: 0; TDP1 cell CPT: inconclusive; HT1080 IDH1KD tx: 3%; HT1080NT lethal: -23%

How did O=C(COC(=O)/C=C/C(=O)OCC(=O)Nc1ccccc1F)Nc1ccccc1F do in these assays?
DT40 TDP1 no CPT: inconclusive; IL-1B inflam inh: -82*; TDP1 cell CPT: inconclusive; HT1080 IDH1KD tx: -4%; HT1080NT lethal: -3%

Results for C/C(=N\Nc1cc(Cl)nc(C)n1)c1ccc(C)cc1 ?
DT40 TDP1 no CPT: inconclusive; IL-1B inflam inh: 0; TDP1 cell CPT: -29%; HT1080 IDH1KD tx: -28%; HT1080NT lethal: inconclusive

How did CC(C)c1ccc(CCNC(=O)CSC(=S)N2CCCC2)cc1 do in these assays?
DT40 TDP1 no CPT: -9%; IL-1B inflam inh: -1; TDP1 cell CPT: -2%; HT1080 IDH1KD tx: 21%; HT1080NT lethal: -1%

What do the screens show for `CC(=O)C1=C(O)C(=O)N(Cc2ccco2)C1c1ccc(F)cc1` (stereo not drawn)?
DT40 TDP1 no CPT: -9%; IL-1B inflam inh: 35; TDP1 cell CPT: -15%; HT1080 IDH1KD tx: 3%; HT1080NT lethal: 0%

What do the screens show for `O=C(Nc1ccc2ccccc2c1)C(C1CC1)n1c(=O)c(-c2cc3ccccc3[nH]2)nc2ccccc21` (stereo not drawn)?
DT40 TDP1 no CPT: inconclusive; IL-1B inflam inh: -15; TDP1 cell CPT: inconclusive; HT1080 IDH1KD tx: inconclusive; HT1080NT lethal: inconclusive

Results for Cc1cccc2cc(CN(CC3CCCO3)C(c3nnnn3Cc3ccco3)C(C)C)c(=O)[nH]c12 (stereo not drawn) ?
DT40 TDP1 no CPT: 15µM*; IL-1B inflam inh: -61*; TDP1 cell CPT: 16µM*; HT1080 IDH1KD tx: inconclusive; HT1080NT lethal: inconclusive

How did CC(C)=C1C2CCC1C(C(=O)Nc1sc(C)c(-c3ccc(C(C)C)cc3)c1C(N)=O)C2C(=O)O (stereo not drawn) do in these assays?
DT40 TDP1 no CPT: 16µM*; IL-1B inflam inh: -28; TDP1 cell CPT: 16µM*; HT1080 IDH1KD tx: 16µM*; HT1080NT lethal: inconclusive

How did CC1CN(c2ccc(S(=O)(=O)N3CCCC3)cn2)CC(C)O1 (stereo not drawn) do in these assays?
DT40 TDP1 no CPT: 3%; IL-1B inflam inh: 21; TDP1 cell CPT: -4%; HT1080 IDH1KD tx: -1%; HT1080NT lethal: 13%

What do the screens show for `Cc1cccc(C)c1Nc1c(-c2ccc(O)cc2)nc2sccn12`?
DT40 TDP1 no CPT: 7.3µM*; TDP1 cell CPT: 6.5µM*

Results for Cc1cccc(Nc2nc(N)nc(CSc3nccc(C)n3)n2)c1 ?
DT40 TDP1 no CPT: -7%; IL-1B inflam inh: -27; TDP1 cell CPT: -1%; HT1080 IDH1KD tx: 2%; HT1080NT lethal: 3%

How did CC(=O)c1cn(CCOc2ccc(F)cc2)c2ccccc12 do in these assays?
DT40 TDP1 no CPT: inconclusive; IL-1B inflam inh: 0; TDP1 cell CPT: 15µM*; HT1080 IDH1KD tx: inconclusive; HT1080NT lethal: inconclusive

What do the screens show for `CCOC1=C2[C@@H](CN(S(=O)(=O)c3ccc(C)cc3)[C@H]2c2ccccc2F)[C@H]2C(=O)N(C3CCCCC3)C(=O)[C@H]2C1`?
DT40 TDP1 no CPT: inconclusive; IL-1B inflam inh: -6; TDP1 cell CPT: inconclusive; HT1080 IDH1KD tx: 10%; HT1080NT lethal: 24%

What do the screens show for `CCn1nnc(NC(=O)c2ccc([N+](=O)[O-])o2)n1`?
DT40 TDP1 no CPT: inconclusive; IL-1B inflam inh: -78*; TDP1 cell CPT: inconclusive; HT1080 IDH1KD tx: inconclusive; HT1080NT lethal: inconclusive

What do the screens show for `O=C(COc1ccccc1Cl)Nc1ccc(N2CCCC2)cc1`?
DT40 TDP1 no CPT: -10%; IL-1B inflam inh: -12; TDP1 cell CPT: -5%; HT1080 IDH1KD tx: -3%; HT1080NT lethal: 12%

Results for Cn1c(SCC(=O)NN2C(=O)NC(C)(c3ccccc3)C2=O)nnc1-c1ccncc1 (stereo not drawn) ?
DT40 TDP1 no CPT: 29µM*; IL-1B inflam inh: 0; TDP1 cell CPT: -15%; HT1080 IDH1KD tx: 2%; HT1080NT lethal: -2%

How did O=C(NCc1ccccc1)N1CCN(c2ccc(F)cc2)CC1 do in these assays?
DT40 TDP1 no CPT: 15µM*; IL-1B inflam inh: -6; TDP1 cell CPT: 18µM*; HT1080 IDH1KD tx: 21%; HT1080NT lethal: 23%

What do the screens show for `Cc1ccc(Nc2nc(N)c3ccccc3n2)cc1Cl`?
DT40 TDP1 no CPT: inconclusive; IL-1B inflam inh: -97*; TDP1 cell CPT: 15µM*; HT1080 IDH1KD tx: 0%; HT1080NT lethal: -4%

How did O=C(Nc1nc(-c2cc3ccccc3o2)cs1)c1ccc(S(=O)(=O)N2CCCC2)cc1 do in these assays?
DT40 TDP1 no CPT: 2.3µM*; IL-1B inflam inh: -7; TDP1 cell CPT: 16µM*; HT1080 IDH1KD tx: inconclusive; HT1080NT lethal: -21%

Results for Cc1ccc(NC(=O)CSc2c3c(nc4ccccc24)CCCC3)cc1F ?
DT40 TDP1 no CPT: 15µM*; TDP1 cell CPT: inconclusive

How did CC(=O)Nc1ccc(NC(=O)CCc2ccc(C)o2)cc1 do in these assays?
DT40 TDP1 no CPT: 2%; IL-1B inflam inh: -7; TDP1 cell CPT: -2%; HT1080 IDH1KD tx: 0%; HT1080NT lethal: 12%

What do the screens show for `C=C1C=C(C(F)F)n2ncc(C(=O)Nc3cccc(CC)c3)c2N1`?
DT40 TDP1 no CPT: -14%; TDP1 cell CPT: -1%

Results for CSCC[C@H](NC(=O)OC(C)(C)C)c1nnc(SCC=C(C)C)o1 ?
DT40 TDP1 no CPT: -13%; IL-1B inflam inh: 14; TDP1 cell CPT: -26%; HT1080 IDH1KD tx: 3%; HT1080NT lethal: 13%

How did O=C(NCc1cccc(Br)c1)c1cccn1-c1nnc(N2CCCCC2)s1 do in these assays?
DT40 TDP1 no CPT: 15µM*; TDP1 cell CPT: inconclusive

What do the screens show for `N#C/C(=C/c1ccc(F)cc1)C(N)=S`?
DT40 TDP1 no CPT: -27%; IL-1B inflam inh: 37; TDP1 cell CPT: -13%; HT1080 IDH1KD tx: 8%; HT1080NT lethal: 18%

Results for COc1ccc([C@@H]2CC(=O)[C@@H]3CN(S(=O)(=O)c4ccc(Cl)cc4)[C@H](c4ccc(C)cc4)C[C@@H]3N2S(=O)(=O)c2ccccc2)cc1 ?
DT40 TDP1 no CPT: inconclusive; IL-1B inflam inh: -20; TDP1 cell CPT: inconclusive; HT1080 IDH1KD tx: 0%; HT1080NT lethal: 21%

How did COc1ccc(-c2nc3sc(CCNC(=O)Cc4ccccc4)c(C)n3n2)cc1 do in these assays?
DT40 TDP1 no CPT: 21µM*; TDP1 cell CPT: 15µM*

How did Cc1nc(N)c(C#N)c(-c2ccc3c(c2)OCO3)c1C do in these assays?
DT40 TDP1 no CPT: 10%; IL-1B inflam inh: 17; TDP1 cell CPT: -22%; HT1080 IDH1KD tx: 9%; HT1080NT lethal: -1%

Results for COc1ccc(-c2cc(-c3ccccc3)nc3c2COc2ccccc2-3)cc1 ?
DT40 TDP1 no CPT: -21%; TDP1 cell CPT: -27%

Results for N#C/C(=C\c1cccnc1)c1ccc([N+](=O)[O-])cc1 ?
DT40 TDP1 no CPT: inconclusive; IL-1B inflam inh: -21; TDP1 cell CPT: inconclusive; HT1080 IDH1KD tx: -3%; HT1080NT lethal: -5%

Screening data as filed in PubChem.
